Data published in the supplement of paper PMC10849652.
Of roughly 8,800 targets only a part is listed; those with a hit were picked by preference. About 0.5% of all pairs of compound and target were hits.

Compound: C1CCN(C1)C(=O)NC2=CC=CC(=C2)NC3=NC=C(C(=N3)NCCC4=CN=CN4)Br
Assay: log2 fold change, soluble protein after heating vs DMSO (PISA); higher = thermal stabilisation; K562 lysate, 10 uM; active = over 0.2 and 3.5 SD of the protein, either way, in both replicates (recomputed)
In short: (§1)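 Following dounce homogenisation of K562 pellets in PBS pH 7.4 with 1 mM MgCl2, crude extract at 1 mg/mL protein was incubated for 30 min with 10 μM compound. Aliquots were then heated for 3 min over 48°C-58°C and pooled, NP-40 was added to 0.5% at 4°C, and soluble protein was recovered as the supernatant at 21,000xg for 90 min. Channel-sum-equalised TMTpro 16plex LC-MS/MS quantified this protein. Each value, from duplicates, is a log-two fold change in thermal stability relative to solvent controls.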

Sequence of UniProt Q13616 (Q13616 whole entry, looked up): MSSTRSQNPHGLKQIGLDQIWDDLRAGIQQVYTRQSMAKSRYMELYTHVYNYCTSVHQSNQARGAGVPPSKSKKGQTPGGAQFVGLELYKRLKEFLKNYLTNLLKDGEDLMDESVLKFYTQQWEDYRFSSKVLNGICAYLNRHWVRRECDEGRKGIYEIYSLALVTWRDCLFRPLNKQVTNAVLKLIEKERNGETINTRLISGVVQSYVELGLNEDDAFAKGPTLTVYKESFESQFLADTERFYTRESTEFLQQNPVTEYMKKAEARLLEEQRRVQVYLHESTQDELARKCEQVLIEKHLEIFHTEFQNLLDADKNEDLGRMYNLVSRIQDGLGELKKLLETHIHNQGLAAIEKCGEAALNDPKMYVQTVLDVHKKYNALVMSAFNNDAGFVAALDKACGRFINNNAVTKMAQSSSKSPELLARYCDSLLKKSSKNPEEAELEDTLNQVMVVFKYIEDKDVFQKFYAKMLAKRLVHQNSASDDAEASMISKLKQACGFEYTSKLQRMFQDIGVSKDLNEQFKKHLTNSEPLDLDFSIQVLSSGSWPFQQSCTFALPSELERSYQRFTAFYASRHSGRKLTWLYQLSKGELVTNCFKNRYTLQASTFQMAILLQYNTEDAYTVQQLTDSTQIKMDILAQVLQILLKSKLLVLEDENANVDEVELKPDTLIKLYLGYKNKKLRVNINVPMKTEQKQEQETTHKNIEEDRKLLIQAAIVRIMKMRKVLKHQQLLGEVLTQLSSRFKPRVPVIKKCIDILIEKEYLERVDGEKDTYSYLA
Sequence of UniProt Q92989 (Q92989 whole entry, looked up): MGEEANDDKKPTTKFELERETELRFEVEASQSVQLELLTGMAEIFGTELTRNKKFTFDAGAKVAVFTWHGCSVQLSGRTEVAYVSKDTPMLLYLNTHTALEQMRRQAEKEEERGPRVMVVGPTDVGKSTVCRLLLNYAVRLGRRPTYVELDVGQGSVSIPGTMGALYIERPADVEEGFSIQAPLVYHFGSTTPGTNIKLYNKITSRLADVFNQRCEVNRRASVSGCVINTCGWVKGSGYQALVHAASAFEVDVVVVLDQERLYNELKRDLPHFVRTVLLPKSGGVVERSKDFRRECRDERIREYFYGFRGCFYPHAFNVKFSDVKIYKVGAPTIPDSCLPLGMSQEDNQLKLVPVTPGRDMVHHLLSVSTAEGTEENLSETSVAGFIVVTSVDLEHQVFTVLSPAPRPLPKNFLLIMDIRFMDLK
Sequence of UniProt P26374 (P26374 whole entry, looked up): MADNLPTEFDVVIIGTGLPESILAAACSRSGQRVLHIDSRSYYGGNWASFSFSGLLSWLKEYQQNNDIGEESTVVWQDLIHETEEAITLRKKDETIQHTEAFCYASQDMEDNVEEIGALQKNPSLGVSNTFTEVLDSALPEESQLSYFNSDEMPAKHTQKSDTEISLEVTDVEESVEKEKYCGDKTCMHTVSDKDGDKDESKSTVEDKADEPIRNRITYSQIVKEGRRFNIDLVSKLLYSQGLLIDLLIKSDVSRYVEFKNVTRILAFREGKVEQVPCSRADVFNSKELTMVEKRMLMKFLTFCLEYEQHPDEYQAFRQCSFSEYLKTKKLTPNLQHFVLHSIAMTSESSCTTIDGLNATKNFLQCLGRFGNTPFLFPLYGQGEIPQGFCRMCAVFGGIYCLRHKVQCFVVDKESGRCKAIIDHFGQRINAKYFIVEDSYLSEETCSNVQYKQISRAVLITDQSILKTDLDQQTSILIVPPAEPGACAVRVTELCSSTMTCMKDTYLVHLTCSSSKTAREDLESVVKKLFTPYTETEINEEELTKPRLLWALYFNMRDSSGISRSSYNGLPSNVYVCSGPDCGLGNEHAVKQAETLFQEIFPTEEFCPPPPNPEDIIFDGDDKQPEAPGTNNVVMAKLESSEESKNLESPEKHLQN
Sequence of UniProt O95628 (O95628 whole entry, looked up): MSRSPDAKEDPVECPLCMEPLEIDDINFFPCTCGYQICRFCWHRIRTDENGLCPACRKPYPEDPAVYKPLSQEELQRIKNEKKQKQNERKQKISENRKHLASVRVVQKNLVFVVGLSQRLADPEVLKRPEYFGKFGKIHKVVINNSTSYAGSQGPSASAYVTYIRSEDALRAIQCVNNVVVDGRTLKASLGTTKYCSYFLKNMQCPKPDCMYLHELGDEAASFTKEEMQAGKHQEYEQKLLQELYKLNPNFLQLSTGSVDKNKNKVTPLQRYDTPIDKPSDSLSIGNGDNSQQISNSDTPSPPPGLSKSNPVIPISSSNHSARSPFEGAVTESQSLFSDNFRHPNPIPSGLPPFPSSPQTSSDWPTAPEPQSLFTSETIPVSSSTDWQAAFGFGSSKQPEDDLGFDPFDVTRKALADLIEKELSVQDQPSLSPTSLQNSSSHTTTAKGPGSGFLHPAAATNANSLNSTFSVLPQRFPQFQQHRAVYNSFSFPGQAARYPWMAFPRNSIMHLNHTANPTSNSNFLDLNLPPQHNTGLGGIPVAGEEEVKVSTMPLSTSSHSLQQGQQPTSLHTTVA
Sequence of UniProt Q99828 (Q99828 whole entry, looked up): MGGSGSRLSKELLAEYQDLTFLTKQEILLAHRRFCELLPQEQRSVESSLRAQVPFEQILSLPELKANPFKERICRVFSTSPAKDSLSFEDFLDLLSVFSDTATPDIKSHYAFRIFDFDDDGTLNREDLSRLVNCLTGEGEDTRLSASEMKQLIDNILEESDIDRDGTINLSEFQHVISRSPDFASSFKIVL
Sequence of UniProt P21964 (P21964 whole entry, looked up): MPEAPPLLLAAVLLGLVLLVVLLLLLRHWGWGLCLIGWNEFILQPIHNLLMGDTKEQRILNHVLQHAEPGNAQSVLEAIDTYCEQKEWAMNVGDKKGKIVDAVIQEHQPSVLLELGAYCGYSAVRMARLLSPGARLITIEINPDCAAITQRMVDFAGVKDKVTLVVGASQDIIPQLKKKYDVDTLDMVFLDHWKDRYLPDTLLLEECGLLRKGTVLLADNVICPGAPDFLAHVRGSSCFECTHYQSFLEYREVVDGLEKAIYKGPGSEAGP
Sequence of UniProt P67870 (P67870 whole entry, looked up): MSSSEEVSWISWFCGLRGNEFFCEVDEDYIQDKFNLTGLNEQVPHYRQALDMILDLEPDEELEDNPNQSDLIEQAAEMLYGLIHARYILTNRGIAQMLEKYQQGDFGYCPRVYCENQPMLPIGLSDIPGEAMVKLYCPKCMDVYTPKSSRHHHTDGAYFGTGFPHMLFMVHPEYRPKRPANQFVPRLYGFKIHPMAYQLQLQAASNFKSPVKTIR
Sequence of UniProt P14868 (P14868 whole entry, looked up): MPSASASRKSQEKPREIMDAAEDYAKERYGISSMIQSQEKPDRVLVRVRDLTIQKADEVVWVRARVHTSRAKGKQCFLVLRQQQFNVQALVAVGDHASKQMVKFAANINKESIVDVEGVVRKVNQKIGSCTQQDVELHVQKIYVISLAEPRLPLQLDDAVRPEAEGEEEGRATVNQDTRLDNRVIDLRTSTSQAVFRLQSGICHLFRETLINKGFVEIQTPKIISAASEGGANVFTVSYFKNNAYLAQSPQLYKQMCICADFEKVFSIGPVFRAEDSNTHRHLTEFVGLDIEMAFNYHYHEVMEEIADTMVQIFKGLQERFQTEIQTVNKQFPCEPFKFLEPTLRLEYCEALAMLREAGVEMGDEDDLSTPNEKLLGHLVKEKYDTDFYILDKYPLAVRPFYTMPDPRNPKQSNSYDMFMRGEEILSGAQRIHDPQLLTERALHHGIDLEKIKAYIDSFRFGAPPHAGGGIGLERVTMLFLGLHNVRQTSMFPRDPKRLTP
Sequence of UniProt Q8IWF6 (Q8IWF6 whole entry, looked up): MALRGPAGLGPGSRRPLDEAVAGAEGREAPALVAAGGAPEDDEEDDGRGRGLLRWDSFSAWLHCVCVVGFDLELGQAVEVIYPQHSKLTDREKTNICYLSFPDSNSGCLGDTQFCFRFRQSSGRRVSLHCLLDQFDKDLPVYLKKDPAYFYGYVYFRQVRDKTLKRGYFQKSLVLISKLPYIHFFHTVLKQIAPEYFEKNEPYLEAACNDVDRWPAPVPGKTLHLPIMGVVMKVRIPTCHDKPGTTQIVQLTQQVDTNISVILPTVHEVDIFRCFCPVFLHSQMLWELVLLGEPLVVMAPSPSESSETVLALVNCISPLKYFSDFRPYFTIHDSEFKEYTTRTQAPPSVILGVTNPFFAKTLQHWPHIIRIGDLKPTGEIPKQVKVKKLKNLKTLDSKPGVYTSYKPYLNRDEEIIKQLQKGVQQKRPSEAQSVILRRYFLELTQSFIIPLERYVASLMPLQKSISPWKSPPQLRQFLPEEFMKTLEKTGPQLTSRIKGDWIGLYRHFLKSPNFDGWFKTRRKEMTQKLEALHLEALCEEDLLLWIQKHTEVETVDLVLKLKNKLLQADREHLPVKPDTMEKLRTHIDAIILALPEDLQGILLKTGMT
Sequence of UniProt P17812 (P17812 whole entry, looked up): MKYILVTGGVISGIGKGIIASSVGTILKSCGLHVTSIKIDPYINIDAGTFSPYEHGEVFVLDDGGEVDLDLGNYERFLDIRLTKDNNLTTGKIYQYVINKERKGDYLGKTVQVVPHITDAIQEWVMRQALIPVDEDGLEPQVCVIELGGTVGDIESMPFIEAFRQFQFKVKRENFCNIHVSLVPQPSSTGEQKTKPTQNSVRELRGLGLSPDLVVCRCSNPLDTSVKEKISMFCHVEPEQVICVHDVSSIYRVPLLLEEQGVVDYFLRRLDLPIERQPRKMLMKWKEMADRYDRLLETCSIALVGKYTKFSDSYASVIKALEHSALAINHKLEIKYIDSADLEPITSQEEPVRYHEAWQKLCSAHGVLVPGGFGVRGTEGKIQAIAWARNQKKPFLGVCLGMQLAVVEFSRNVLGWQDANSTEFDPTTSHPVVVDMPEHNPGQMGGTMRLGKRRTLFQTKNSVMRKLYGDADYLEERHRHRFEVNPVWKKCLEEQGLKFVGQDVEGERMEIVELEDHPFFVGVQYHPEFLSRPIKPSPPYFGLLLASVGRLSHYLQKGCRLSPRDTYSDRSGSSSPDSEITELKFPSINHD
Sequence of UniProt P99999 (P99999 whole entry, looked up): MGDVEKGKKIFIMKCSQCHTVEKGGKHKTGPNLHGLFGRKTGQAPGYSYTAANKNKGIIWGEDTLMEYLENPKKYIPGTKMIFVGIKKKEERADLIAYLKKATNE

log2 fold change, inactive:
DENND6A (UniProt Q8IWF6) 0.029
CIB1 (UniProt Q99828) 0.045
DIAPH1 (UniProt H9KV28) 0.031
DNAH10 (UniProt Q8IVF4) 0.012
COMT (UniProt P21964) -0.024
CUL1 (UniProt Q13616) 0
CLP1 (UniProt Q92989) -0.024
CHML (UniProt P26374) -0.033
CNOT4 isoform 9 (UniProt O95628) 0.003
CSNK2B (UniProt P67870) 0.145
DARS (UniProt P14868) -0.012

Compound: C1CN(CCC1(CC2=CC=C(C=C2)Cl)N)C3=NC=NC4=C3C=CN4
Assay: as above
In short: as §1

log2 fold change, inactive:
DERA (UniProt Q9Y315) 0.023
DCP2 (UniProt Q8IU60) -0.014
DNAAF5 (UniProt Q86Y56) 0.007
CORO1A (UniProt P31146) -0.031
DIAPH3 (UniProt Q9NSV4) -0.082
CTPS1 (UniProt P17812) -0.007
CNOT2 (UniProt Q9NZN8) 0.012
CYCS (UniProt P99999) 0.002
DNAJC1 (UniProt Q96KC8) 0.017
DHRS3 (UniProt O75911) 0.016
CORO7 isoform 3 (UniProt P57737) 0.026
CYP51A1 (UniProt Q16850) -0.023
DES (UniProt P17661) 0.1
COG5 isoform 2 (UniProt Q9UP83) 0.043
DOK1 (UniProt Q99704) 0.06
CSTF2 (UniProt P33240) 0
CSNK2A1 (UniProt P68400) -0.02
COG2 (UniProt Q14746) 0.031
DAZAP1 (UniProt Q96EP5) -0.004
CSK (UniProt P41240) 0.033
DLGAP5 (UniProt Q15398) -0.013
COASY isoform 2 (UniProt Q13057) 0.024
DPH5 isoform 5 (UniProt Q9H2P9) 0.027
DENND6A (UniProt Q8IWF6) 0.083
CIB1 (UniProt Q99828) 0.073
DIAPH1 (UniProt H9KV28) -0.037
DNAH10 (UniProt Q8IVF4) 0.036
COMT (UniProt P21964) -0.033
CUL1 (UniProt Q13616) -0.006
CLP1 (UniProt Q92989) -0.033
CHML (UniProt P26374) -0.001
CNOT4 isoform 9 (UniProt O95628) -0.013
CSNK2B (UniProt P67870) 0.041
DARS (UniProt P14868) -0.024

Compound: C1COCCN1CCN2C3=CC=CC=C3N=C2NC(=O)C4=CC(=CC=C4)[N+](=O)[O-] [IRAK-1-4 Inhibitor I]
Assay: as above
In short: as §1

log2 fold change, inactive:
DERA (UniProt Q9Y315) 0.002
DCP2 (UniProt Q8IU60) -0.017
DNAAF5 (UniProt Q86Y56) -0.039
CORO1A (UniProt P31146) 0.021
DIAPH3 (UniProt Q9NSV4) -0.041
CTPS1 (UniProt P17812) -0.001
CNOT2 (UniProt Q9NZN8) 0.007
CYCS (UniProt P99999) -0.005
DNAJC1 (UniProt Q96KC8) 0.013
DHRS3 (UniProt O75911) 0.046
CORO7 isoform 3 (UniProt P57737) -0.04
CYP51A1 (UniProt Q16850) 0.043
DES (UniProt P17661) 0.09
COG5 isoform 2 (UniProt Q9UP83) -0.001
DOK1 (UniProt Q99704) 0.021
CSTF2 (UniProt P33240) 0.053
CSNK2A1 (UniProt P68400) 0
COG2 (UniProt Q14746) 0.03
DAZAP1 (UniProt Q96EP5) 0.012
CSK (UniProt P41240) 0.053
DLGAP5 (UniProt Q15398) -0.009
COASY isoform 2 (UniProt Q13057) -0.019
DPH5 isoform 5 (UniProt Q9H2P9) 0.009
DENND6A (UniProt Q8IWF6) 0.025
CIB1 (UniProt Q99828) 0.026
DIAPH1 (UniProt H9KV28) 0.034
DNAH10 (UniProt Q8IVF4) 0.054
COMT (UniProt P21964) 0.019
CUL1 (UniProt Q13616) -0.013
CLP1 (UniProt Q92989) -0.045
CHML (UniProt P26374) -0.012
CNOT4 isoform 9 (UniProt O95628) 0.054
CSNK2B (UniProt P67870) 0.021
DARS (UniProt P14868) -0.041
